The text below walks through data of PubChem BioAssay AID720706 (Broad Institute, 2013).

Screen size: about 350,000 compounds; about 5,500 (1.6%) were called active.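 How the source made its calls: active means significant combined selectivity score with lowered wild-type GFP, culture density cut under 30%, mutant RFP and density less affected; inactive means any of these conditions unmet.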 Shown is part of a subset that was picked to be rich in actives.

This assay in a line: reduced GFP signal of wild-type E. coli, primary screen, bacterial rRNA inhibitor project, GFP/RFP fluorescence, OD600, single point (AID 720706). The following applies: E. coli WT GFP vs humanized-ribosome RFP mutants, 24 h; GFP signal change (wild-type ribosome): stronger effect = lower value, DMSO median 0, no signal -100; OD600 change: measured here: OD600 growth, DMSO median 0, no signal -100; RFP signal change: measured here: RFP humanized mutant strains, DMSO median 0, no signal -100, concentration not given here.
For the compound `COc1ccccc1NC(=O)N1C[C@@H]2[C@H](c3ccccc31)[C@H](CO)N2CC1CCOCC1`, the GFP signal change (wild-type ribosome) is 0.276% (inactive), the OD600 change is -6.98% and the RFP signal change is 0.913%.
On to `O=C(O)Cc1ccc(NC(=O)Nc2cccc3ccccc23)cc1`, for which the GFP signal change (wild-type ribosome) is -0.412% (inactive), the OD600 change is 0.56% and the RFP signal change was determined as -3.8%.
For `COCC#Cc1ccc([C@H]2[C@H](CO)N3CCCCN(Cc4ccncc4)C[C@@H]23)cc1`, the GFP signal change (wild-type ribosome) was -2.93% (inactive), the OD600 change is -2.59% and the RFP signal change was -5.64%.
The like results for `CC(C)NC(=O)N(C)C[C@H]1Oc2cc(-c3cncnc3)ccc2S(=O)(=O)N([C@@H](C)CO)C[C@H]1C` were, in that order, 3.27% (inactive), 3.02% and -2.21%.
On the same counts, the results for `C[C@@H]1COCc2cnnn2CC[C@H](Cc2ccccc2)C(=O)N1` are 1.97% (inactive), 6.09% and 0.175%.
Consider `CC1(C)CN(CCc2ccccc2)C(=O)[C@H]1CC(=O)Nc1ccc(Br)cc1`, for which the GFP signal change (wild-type ribosome) was -6.21% (inactive), the OD600 change came out at 0.615% and the RFP signal change is -0.505%.
The like results for `Cc1ccc(-c2ccc([C@H]3[C@H](CO)N4C(=O)CN(S(=O)(=O)c5cccc(F)c5)C[C@@H]34)cc2)cc1` were, in that order, -2.35% (inactive), -0.94% and 0.984%.
The like results for `CN(C)CCN(C(=O)C1=COCCO1)c1nc2ccc(Cl)cc2s1` were, in that order, 2.56% (inactive), -1.62% and -1.96%.
As for `COc1ccc(S(=O)(=O)N[C@@H]2CC[C@@H](CC(=O)N3CCC(Cc4ccccc4)CC3)O[C@@H]2CO)cc1`, the GFP signal change (wild-type ribosome) was 8.03% (inactive), the OD600 change stood at -22.7% and the RFP signal change turned out to be 10.2%.
On the same counts, the results for `CCNC(=O)Nc1ccc2c(c1)C(=O)N(C)[C@@H]1CC[C@@H](CC(=O)NCCOC)O[C@@H]1CO2` are 4.01% (inactive), 1.31% and -0.262%.
The like results for `CN[C@H]1C[C@H]2c3[nH]c4c(-c5ccccc5)cccc4c3CCN2C(=O)[C@H]1[C@H](C)O` were, in that order, -35.6% (inactive), -70.1% and -2.51%.
On the same counts, the results for `CN1CCCCN2[C@H](CO)[C@H](c3ccc(-c4ccc(F)cc4)cc3)[C@@H]2C1` are 3.95% (inactive), 2.06% and -2.51%.
Consider `COc1cccc(C(NC(C)=O)c2nc(-c3ccccc3OC)cs2)c1` (stereo not given), for which the GFP signal change (wild-type ribosome) is -17.2% (active), the OD600 change was found to be -5.72% and the RFP signal change stood at 3.69%.
The like results for `COc1ccccc1-c1cnc2c(c1)C(=O)N([C@@H](C)CO)C[C@@H](C)[C@@H](CN(C)C(=O)c1cccnc1)O2` were, in that order, 4.96% (inactive), -0.255% and -1.54%.
On the same counts, the results for `C/C=C/c1cnc2c(c1)C(=O)N([C@H](C)CO)C[C@H](C)[C@H](CN(C)C(=O)c1cccc(F)c1)O2` are 2.26% (inactive), 2.83% and -3.73%.
As for `C[C@@H]1CN([C@H](C)CO)C(=O)c2cccc(NS(=O)(=O)c3ccc(F)cc3)c2O[C@@H]1CN(C)S(=O)(=O)c1ccc(Cl)cc1`, the GFP signal change (wild-type ribosome) was -1.76% (inactive), the OD600 change was determined as -16.2% and the RFP signal change came to -1.81%.
The like results for `CN1CCN(c2nc(Nc3ccc(O)cc3)nc3ccccc23)CC1` were, in that order, -21.6% (active), 2.64% and 1.85%.
On the same counts, the results for `O=C(NCc1nnnn1-c1ccc(Cl)cc1)c1ccc2c(c1)OCO2` are 5.87% (inactive), 4.9% and -2.26%.
On the same counts, the results for `O=C(NNC(=O)c1ccc2ccccc2c1)c1ccc(Cl)cc1` are 2.13% (inactive), 11.3% and -2.59%.
On to `CS(=O)(=O)Nc1ccc2c(c1)[C@@H]1C[C@H](CC(=O)NCc3ccccn3)O[C@@H](CO)[C@@H]1O2`, for which the GFP signal change (wild-type ribosome) was 2.36% (inactive), the OD600 change came out at -0.375% and the RFP signal change came out at 1.41%.
On the same counts, the results for `COCC(=O)Nc1ccc2c(c1)[C@H]1C[C@H](CC(=O)NCc3ccccn3)O[C@H](CO)[C@H]1O2` are -0.801% (inactive), -4.21% and -2.1%.
On the same counts, the results for `CN(O)C(=S)c1ccccc1` are -58% (inactive), -75.2% and -15%.
On the same counts, the results for `C=CCOC(=O)c1ccccc1C(=O)OCC=C` are 7.54% (inactive), 7.92% and 12%.
With `CCOC(=O)C(=Cc1ccccc1OC)C(=O)OCC`, the GFP signal change (wild-type ribosome) was -1.94% (inactive), the OD600 change was -6.41% and the RFP signal change came to -3.6%.
On to `Cc1ccc(CNC(=O)CC2Sc3ccccc3NC2=O)cc1` (stereo not given), for which the GFP signal change (wild-type ribosome) is 11.2% (inactive), the OD600 change was 14.1% and the RFP signal change is 3.46%.
On the same counts, the results for `O=C(Nc1ccc(N2CCN(C(=O)c3ccccc3)CC2)c(Cl)c1)c1ncn[nH]1` are -24.4% (active), -14.7% and 0.07%.
The like results for `CCOC(=O)C1C(=O)NCC1c1ccccc1` (stereo not given) were, in that order, 8.68% (inactive), -9.73% and 1%.
Regarding `CCOC(=O)N1CCN(C(=O)c2cc3c(-c4ccc(Cl)cc4)nn(C)c3s2)CC1`, the GFP signal change (wild-type ribosome) is -22.9% (active), the OD600 change is -10.6% and the RFP signal change was -5.96%.
On the same counts, the results for `CC(C)C#Cc1ccc2c(c1)O[C@@H](CN(C)C(=O)CN(C)C)[C@@H](C)CN([C@H](C)CO)S2(=O)=O` are 2.76% (inactive), 1.18% and -1.07%.
The like results for `COc1ccc(S(=O)(=O)N2CCCCCC2)cc1C(=O)N(C)Cc1cccc(OC)c1OC` were, in that order, -11.5% (inactive), -16.8% and 3.6%.
